Bioassay records (PubChem)
Rab9 promoter act – Rab9 promoter activation; hit rate 2.8% among 320,000; Huh7 Rab9 promoter-luciferase reporter, luminescence, 24 h; Potency, µM (titrated, usually from 9.22 µM), for inactives: top-dose activation, negative = inhibition, usual class: activators; AID 485297; further: % of control where 0% means no effect; nearly all actives have a fitted effect of over 60% in size
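Luminescence read-out: Huh7 cells stably expressing Rab9-luciferase, treated 24 h with compound at 37 °C, then lysed with luciferase reagent for 10 min at ambient before reading.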
SMN2 splice up – increases expression of the SMN2 splice variant; Potency, µM (highest dose often 46.1 µM), for the others: at the highest dose activity change, positive = activation, most hits filed as activators; hit rate 2.8% among 210,000; AID 1458; HEK293 SMN2-luciferase splicing reporter, luminescence, 30-36 h; further: % of control where 0% means no effect; nearly all actives have a fitted effect of over 55% in size
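qHTS luciferase splicing reporter: luminescence rises when SMN2 exon 7 is included in transfected HEK293 cells. Compound exposure lasted 30-36 h at 37C, with 4.5 mM final sodium butyrate as control, followed by a ONE-Glo read.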
NPC1 promoter act – NPC1 promoter activation | Potency, µM (titrated, usually from 9.22 µM), for inactives: top-dose activation, most hits filed as activators | hit rate 2.4% among 320,000 | Huh7 NPC1 promoter luciferase reporter, 24 h; further: % of control where 0% means no effect; nearly all actives have a fitted effect of over 60% in size
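Huh7 reporter cells (NPC1 promoter driving luciferase) are dosed with compound for 24 h at 37 °C, 5% CO2; luciferase detection reagent is then added and luminescence measured after 10 min at ambient temperature.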
KinaseGlo FLuc – Kinase-Glo luciferase inhibition (counter-screen) | Q27757 | Kinase-Glo luciferase, ATP luminescence, 8 min | Potency, µM (doses to about 38.3 µM), inactives show top-dose activity change, negative = inhibition, usual class: inhibitors | hit rate 0.28% among 200,000; further: on the % scale 0 is the no-effect control and ±100 the full control effect; nearly all actives have a fitted effect of over 60% in size
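Compound is pinned into ATP-containing buffer (10 uM ATP, imidazole pH 7.2, 7 mM MgCl2). Kinase-Glo luciferase reagent is then added. Light output is recorded following an 8-min room-temperature incubation.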
FLuc modulator – counter-screen for miR-21 project: firefly luciferase inhibitors or activators | P08659 | hit rate 6.9% among 360,000 | purified FLuc, Km substrates, luminescence inhibition | Potency, µM (top dose mostly 57.5 µM), inactives show at the highest dose activity change, negative = inhibition, most hits filed as inhibitors;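 further: plate controls were vehicle for no effect and reference inhibitor for full effect; nearly all actives have a fitted effect of over 55% in size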
Target sequence (P08659 whole entry, looked up): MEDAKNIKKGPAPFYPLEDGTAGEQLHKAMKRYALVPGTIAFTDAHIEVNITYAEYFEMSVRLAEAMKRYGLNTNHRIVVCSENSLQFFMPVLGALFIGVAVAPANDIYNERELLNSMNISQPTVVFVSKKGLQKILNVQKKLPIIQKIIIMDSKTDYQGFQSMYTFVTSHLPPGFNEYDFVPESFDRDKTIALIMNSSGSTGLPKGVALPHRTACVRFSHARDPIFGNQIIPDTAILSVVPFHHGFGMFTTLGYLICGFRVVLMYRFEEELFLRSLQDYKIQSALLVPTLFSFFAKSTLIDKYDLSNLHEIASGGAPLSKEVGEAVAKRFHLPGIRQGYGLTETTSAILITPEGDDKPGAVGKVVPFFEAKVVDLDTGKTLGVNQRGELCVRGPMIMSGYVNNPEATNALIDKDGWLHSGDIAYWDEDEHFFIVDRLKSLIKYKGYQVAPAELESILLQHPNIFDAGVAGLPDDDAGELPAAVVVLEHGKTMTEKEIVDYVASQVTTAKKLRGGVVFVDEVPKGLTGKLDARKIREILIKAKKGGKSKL
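Biochemical qHTS of compounds, final roughly 60 µM downward over six points, against 10 nM purified firefly luciferase using Km concentrations of substrates (10 uM D-luciferin, 10 uM ATP) in Tris acetate pH 7.5 buffer; luminescence output.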
ELG1 genotoxic – inducers of genotoxicity in HEK293T ELG1-luciferase cells; HEK293T ELG1-luciferase reporter, luminescence, 16 h; Potency, µM (titrated, usually from 46 µM), without a hit: top-dose activity change, positive = activation, usual class: activators; hit rate 1.3% among 330,000; AID 504466; further: % of control where 0% means no effect; nearly all actives have a fitted effect of over 60% in size
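Reporter readout depends on ELG1 protein level, which increases with genetic stress. After 16 hr compound exposure at 37 °C, luciferase activity was quantified using ONE-Glo.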
An asterisk follows results filed as active; ? = inconclusive; / = no result given; [ ] = remark or other dose. Compounds with a hit are over-represented: about 7.4% of the library has one in this group of screens. The call rests on the fitted dose curve; in most records, active means well fitted curve in the direction sought with a large enough effect; inconclusive means small, poorly fitted or top-dose-only effect, or another doubt; inactive means no such curve, though single readings can be large; an effect the other way counts as inactive or inconclusive. Potency means the concentration at half of the fitted maximal effect.

SMILES | Rab9 promoter act | SMN2 splice up | NPC1 promoter act | KinaseGlo FLuc | FLuc modulator | ELG1 genotoxic
COCC(=O)Nc1ccc(Br)cc1C | -3% | -3% | -1% | -4% | 6% | 3%
Cc1ccc(NC(=O)CN2C(=O)C3(SCC(=O)N3c3ccc(F)c(F)c3)c3ccccc32)c(C)c1 (stereo unspecified) | / | / | / | / | 4% | /
CCc1cccc(NC(=O)Cn2c(=O)n(CCC(=O)NCc3ccccc3Cl)c(=O)c3sccc32)c1 | / | -1% | / | / | 3% | /
COc1ccc(CCCn2ncc3c2nc(N)n2nc(-c4ccco4)nc32)cc1 | / | / | / | 1%[39.9 µM] | / | /
NC(=O)C[C@@H](N)C(=O)O | / | -3% | / | / | / | /
Cc1cccc(OCC(=O)Nc2nc3ccc([N+](=O)[O-])cc3s2)c1 | -6% | -18% | -3% | 3% | -8% | -3%
O=C(Nc1ccccc1Cl)c1sc2cccc(Cl)c2c1Cl | / | -8% | / | / | ? | /
COc1ccc(N2CCN(C(=O)c3ccc4c(c3)N(Cc3ccc(F)cc3)C(=O)c3ccccc3S4=O)CC2)cc1 (stereo unspecified) | / | -7% | / | / | -1% | /
CC(C)CN1C(=O)c2ccc(NC(=O)c3ccccc3F)cc2C1=O | ? | 11% | 29% | -4% | 12µM* | ?
COc1ccccc1CCNC(=O)Cc1ccc(NC(=O)N2CCSc3ncccc32)cc1 | / | / | / | / | -14% | /
O=C(/C=C/c1ccccc1)CC(=O)c1ccccc1O | ? | / | 26% | / | 15µM* | ?
COc1ccc(C(=O)/C=C2/c3ccccc3CC(C)(C)N2C)cc1 | -14% | -15% | -34% | -2% | 5.4µM* | 9%
O=C(O)CCCCCN1C(=O)/C(=C\c2ccc(-c3ccc(Cl)cc3)o2)SC1=S | -4% | / | -3% | / | ? | 4%
O=C(CSc1ncc(-c2ccc(F)cc2)n1Cc1ccco1)Nc1ccc2c(c1)OCO2 | / | -1% | / | -2% | 19µM* | /
CCCC(=O)c1ccc(N2CCCC2)c(F)c1 | ? | 20% | 28% | 0% | 15µM* | ?
O=C(Cc1ccccc1)N/N=C/c1cccnc1 | 1% | / | 1% | / | 3% | 2%
CC(=O)c1ccc(NC(=O)CCc2c(C)nc3c(c2C)c(=O)n(C)c(=O)n3C)cc1 | / | 6% | / | / | 2% | /
CC1CCN(C(=O)Nc2ccc3nsnc3c2)CC1 | 4.5µM* | 13% | ? | -4% | 13µM* | ?
Cc1ccccc1CSc1ncc(CO)n1Cc1ccc(F)cc1 | / | / | / | / | -7% | /
Cc1cccc(OCc2ccc(C(=O)N3CCOCC3)o2)c1 | 3% | / | 3% | / | 0% | -1%
O=C(COc1ccc2cc(-c3ccccc3)c(=O)oc2c1)NCC1CCC(C(=O)O)CC1 (stereo unspecified) | 2% | / | -1% | / | 6µM* | 9%
CCCOc1ccc(/C=N/Nc2cc(N3CCOCC3)ncn2)c(O)c1 | -45% | / | -39% | / | -5% | 18%
CC(C)(C)c1ccc(-c2noc(CCC(=O)N3CCOCC3)n2)cc1 | 1.8µM* | ? | ? | 2% | 2.4µM* | ?
CCOC(=O)c1cnc(SCc2nc(N)nc(Nc3ccccc3)n2)nc1N | 0% | 26% | -2% | 3% | ? | 0%
O=C1N=c2ccccc2=C1c1sc(NS(=O)(=O)Cc2ccccc2)nc1O | -3% | / | 2% | / | 11µM* | 4%
SMILES | Rab9 promoter act | SMN2 splice up | NPC1 promoter act | KinaseGlo FLuc | FLuc modulator | ELG1 genotoxic
COc1cccc(NC(=O)Cn2c(=O)n(CCC(=O)NCc3ccccc3OC)c(=O)c3ccccc32)c1 | / | 2% | / | / | -9% | /
CC1CCCN(c2ncnc3c2cnn3-c2ccccc2)C1 (stereo unspecified) | 0.14µM* | / | 0.35µM* | / | 0.19µM* | ?
O=C(NCCCN1CCCCCC1)c1ccc2c(c1)sc1nc(-c3ccccc3)cn12 | / | / | / | / | -1% | /
c1cncc(CNc2nc(-c3cccnc3)nc3ccccc23)c1 | 0% | / | 0% | / | 4% | -10%
CC(C)N1CC(O)=C(c2nc3ccccc3[nH]2)C1=N | ? | 9% | 16% | -2% | 19µM* | ?
CCc1nn2c(=O)cc(COC(=O)Cc3ccccc3)nc2s1 | / | / | / | / | 6% | /
O=C(/C=C/c1cccc(F)c1)c1ccc(N2CCOCC2)cc1 | ? | / | ? | / | 1.1µM* | ?
COc1ccc(/C=C(\C#N)C(=O)N=CN(C)C)cc1 | -2% | -5% | 0% | -5% | 13µM* | 1%
CCOc1cccc(/C=C/c2ccc3cccc(O)c3n2)c1OC | 12%[1.84 µM] | / | 3.2µM* | / | 4.8µM* | 21µM*
CCOc1ccc(-c2nonc2NC(=O)c2oc3ccc(Cl)cc3c2C)cc1 | / | -2% | / | / | ? | /
O=C(N/N=C/c1cc([N+](=O)[O-])ccc1O)c1ccc(COc2ccc3c(c2)CCC3)o1 | ? | / | -31% | / | -1% | 0%
COc1ccc(-c2nc(C)c(CCNC(=O)c3cccs3)s2)cc1 | / | / | / | / | 27µM* | /
CCOc1ccc(-c2cc(-c3nc(-c4cc(OC)c(OC)c(OC)c4)no3)[nH]n2)cc1 | / | / | / | / | 21µM* | /
COc1ccc(NC(=O)CCS(=O)(=O)c2cc3c4c(c2)CCN4C(=O)CC3)cc1OC | / | / | / | / | -3% | /
Cc1ccc(NC(=S)N2CCCCCC2)cc1 | ? | / | ? | / | 8.5µM* | ?
